PubChem BioAssay (Tox21)
Results filed as inconclusive are left out. The source made the active and inactive calls. Unless noted, the call rests on the fitted dose curve; in most records, active means well fitted curve in the direction sought with a large enough effect in the repeat runs; inconclusive means weak or mixed curves; inactive means no such curve, though single readings can be large; an effect the other way counts as inactive or inconclusive.

Key:
[1] = qHTS RealTime-Glo MT Cell Viability Assay in HepG2 cells - 16 hour (AID 1224885); further: nearly all actives have a fitted effect of over 50% in size
Outline: (§1)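 Cells + NanoLuc/prosubstrate dispensed (600 cells/well) → 5 h at 37 C/5% CO2 → compounds in DMSO transferred → 40 h incubation at 37 C, luminescence read at 0, 8, 16, 24, 32, 40 h.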

[2] = qHTS RealTime-Glo MT Cell Viability Assay in HepG2 cells - 0 hour (AID 1224889); further: nearly all actives have a fitted effect of over 50% in size
Outline: as §1

[3] = A CellTox Green Cytotoxicity Assay to monitor cytotoxicity in HepG2 cells - 8 hour (AID 1224890); further: nearly all actives have a fitted effect of over 45% in size; further: potency means the concentration at half of the fitted maximal effect
Outline: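 Measurements at 0, 8, 16, 24, 32 and 40 h of treatment captured CellTox Green fluorescence in HepG2 cells that had been co-plated with reagent and preincubated 5 h at 37 C/5% CO2.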

[4] = qHTS assay to identify small molecule antagonists of the androgen receptor (AR) signaling pathway using the MDA cell line in the presence of 0.5 nM R1881 - cell viability counter screen (AID 1259242); further: nearly all actives have a fitted effect of over 45% in size; further: potency means the concentration at half of the fitted maximal effect
Outline: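 Concentration-response screen of compounds for toxicity in MDA-kb2 reporter cells: 16 hr at 37C with 0.5 nM R1881, endpoint live-cell protease fluorescence measured in the reporter wells.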

[5] = biological target: Estrogen receptor (Homo sapiens) (UniProt P03372); assay: qHTS assay to identify small molecule antagonists of the estrogen receptor alpha (ER-alpha) signaling pathway using the BG1 cell line in the presence of 0.1 nM 17-beta-estradiol (AID 1259244); further: nearly all actives have a fitted effect of over 50% in size
Estrogen receptor (Homo sapiens), sequence (P03372 whole entry, looked up): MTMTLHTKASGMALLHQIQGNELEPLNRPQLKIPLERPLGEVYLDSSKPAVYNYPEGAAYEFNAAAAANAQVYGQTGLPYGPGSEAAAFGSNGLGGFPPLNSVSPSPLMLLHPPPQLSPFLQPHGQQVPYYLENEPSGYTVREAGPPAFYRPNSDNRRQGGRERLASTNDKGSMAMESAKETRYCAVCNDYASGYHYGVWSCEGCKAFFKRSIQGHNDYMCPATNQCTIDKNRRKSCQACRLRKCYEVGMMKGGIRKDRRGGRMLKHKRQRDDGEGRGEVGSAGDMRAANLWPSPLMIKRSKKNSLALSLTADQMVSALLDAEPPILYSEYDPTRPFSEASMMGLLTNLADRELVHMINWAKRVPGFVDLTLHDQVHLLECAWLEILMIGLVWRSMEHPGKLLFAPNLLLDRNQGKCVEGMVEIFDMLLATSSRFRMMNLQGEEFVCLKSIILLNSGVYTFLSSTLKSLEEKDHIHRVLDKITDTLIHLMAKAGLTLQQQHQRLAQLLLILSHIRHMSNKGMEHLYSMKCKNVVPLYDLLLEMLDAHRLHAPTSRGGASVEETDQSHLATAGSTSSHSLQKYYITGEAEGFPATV
Outline: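 Compounds were tested against 0.1 nM (final) 17beta-estradiol in VM7Luc4E2 cells, which express full-length ER-alpha and an ERE-luciferase reporter; luminescence was recorded following 22 h exposure.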

[6] = qHTS assay to identify small molecule HDAC inhibitors (AID 1259364);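 further: wild-type HCT-116 cells with endogenous class I/II HDAC activity; top concentration of the series differs between compounds; nearly all actives have a fitted effect of over 45% in size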
Outline: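 Screening used wild-type human colon HCT-116 cells incubated overnight, dosed with compounds for 2 hours, and assayed with a homogeneous luminogenic HDAC I/II reagent for 30 minutes at room temperature.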

[7] = qHTS assay to identify small molecule HDAC inhibitors - cell viability counter screen (AID 1259365); further: series mostly up to about 92 µM; nearly all actives have a fitted effect of over 50% in size
Outline: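 Viability readout: CellTiter-Glo luminescence. Wild-type HCT-116 cells, 2hr compound treatment following overnight attachment at 37 C.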

[8] = qHTS assay to identify small molecule antagonists of the sonic hedgehog signaling (Shh) pathway - cell viability counter screen (AID 1259367); further: nearly all actives have a fitted effect of over 55% in size
Outline: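 Cytotoxicity was assessed in parallel with Shh reporter activity by measuring live-cell protease fluorescence (CellTiter-Fluor) in NIH/3T3 cells stably carrying Gli1-Luc, treated with compound under conditioned medium stimulation for 23 hr plus 1 hr reagent incubation.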

[9] = qHTS assay to identify small molecule agonists of the sonic hedgehog signaling (Shh) pathway (AID 1259368; calls by dose curve;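 further: NIH/3T3-derived 3T3Gli1-Luc cells carrying a stable Gli1-driven firefly luciferase reporter; series mostly up to about 92 µM; nearly all actives have a fitted effect of over 15% in size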)
Outline: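 Hedgehog pathway agonism scored by increased firefly luciferase luminescence in 3T3Gli1-Luc cells treated 24 hr at 37 C; detection used a 30 min room-temperature reagent incubation.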

[10] = biological target: Estrogen receptor beta (Homo sapiens) (UniProt Q92731); assay: qHTS assay to identify small molecule agonists of the estrogen receptor beta (ER-beta) signaling pathway (AID 1259377; active means well fitted activation curve with a large enough effect in the signal ratio in the repeat runs, not every such curve was filed as active; the % refers to the signal ratio)
Estrogen receptor beta (Homo sapiens), sequence (Q92731 whole entry, looked up): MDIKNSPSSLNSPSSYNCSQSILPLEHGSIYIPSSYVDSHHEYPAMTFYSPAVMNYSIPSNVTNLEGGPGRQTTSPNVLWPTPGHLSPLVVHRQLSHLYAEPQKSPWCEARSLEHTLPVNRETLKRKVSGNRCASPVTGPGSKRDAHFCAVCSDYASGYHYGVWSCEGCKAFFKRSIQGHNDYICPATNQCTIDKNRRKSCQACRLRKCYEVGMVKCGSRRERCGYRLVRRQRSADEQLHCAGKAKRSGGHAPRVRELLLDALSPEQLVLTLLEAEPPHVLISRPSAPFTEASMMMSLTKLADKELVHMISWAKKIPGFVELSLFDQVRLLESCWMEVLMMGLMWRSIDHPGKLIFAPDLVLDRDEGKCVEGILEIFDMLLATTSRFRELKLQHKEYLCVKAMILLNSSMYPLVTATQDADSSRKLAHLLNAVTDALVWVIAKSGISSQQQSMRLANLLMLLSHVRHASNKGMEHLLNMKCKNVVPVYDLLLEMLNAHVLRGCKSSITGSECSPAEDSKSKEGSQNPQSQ
Outline: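 A UAS-controlled beta-lactamase reporter in ER-beta-UAS-bla HEK293T cells reports receptor activation. Compounds act for 16 hr at 37C in 2% charcoal-stripped serum, and a FRET substrate is read by fluorescence after 2 hours.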

[11] = biological target: Estrogen receptor beta (Homo sapiens) (UniProt Q92731); assay: qHTS assay to identify small molecule antagonists of the estrogen receptor beta (ER-beta) signaling pathway (AID 1259378; active means well fitted inhibition curve with a large enough effect in the signal ratio in the repeat runs, not every such curve was filed as active; the % refers to the signal ratio; further: potency means the concentration at half of the fitted maximal effect)
Outline: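 ER-beta-UAS-bla HEK293T (GripTite) cells in 2% charcoal-stripped FBS medium were preincubated 6 hr at 37C, dosed with compound, then stimulated with 1 nM E2 (final) for 16 hr; beta-lactamase reporter read by B/G FRET fluorescence after 2 hr substrate loading.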

[12] = qHTS RealTime-Glo MT Cell Viability Assay in HEK293 cells - 24 hour (AID 1224886)
Outline: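 Tox21 10K qHTS, HEK293, 600 cells/well, RealTime-Glo reagent co-dispensed with cells; 5 h preincubation, compound by pintool, 37 C, luminescence at 0–40 h.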

[13] = qHTS RealTime-Glo MT Cell Viability Assay in HEK293 cells - 8 hour (AID 1224887); further: nearly all actives have a fitted effect of over 50% in size; further: potency means the concentration at half of the fitted maximal effect
Outline: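 HEK293 + NanoLuc + prosubstrate, 600 cells/well; 5 h, 37 C/5% CO2; compound 23 nL in DMSO by pintool; 37 C; luminescence read at 0, 8, 16, 24, 32 and 40 h time points.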

[14] = qHTS assay to identify small molecule antagonists of the estrogen receptor alpha (ER-alpha) signaling pathway using the BG1 cell line in the presence of 0.1 nM 17-beta-estradiol - cell viability counter screen (AID 1259241); further: nearly all actives have a fitted effect of over 40% in size
Outline: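 The cell line endogenously expresses full-length ER-alpha and carries four EREs driving luciferase. Cells are cultured 5 days hormone-free, treated 22 hr with compounds and 0.1 nM estradiol, then viability is read by fluorescence.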

[15] = qHTS assay to identify small molecule agonists of the sonic hedgehog signaling (Shh) pathway - cell viability counter screen (AID 1259366); further: nearly all actives have a fitted effect of over 50% in size; further: potency means the concentration at half of the fitted maximal effect
Outline: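 Viability measured fluorometrically (CellTiter-Fluor, 1hr, 37C) in 3T3 Gli1-Luc reporter cells after 23hr compound exposure within a 24hr incubation at 37C/5% CO2.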

[16] = qHTS assay to identify small molecule antagonists of the sonic hedgehog signaling (Shh) pathway (AID 1259369; calls by dose curve; further: nearly all actives have a fitted effect of over 45% in size; further: potency means the concentration at half of the fitted maximal effect)
Outline: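 NIH/3T3 stable Gli1-Luc clone, 2,000 cells/well, 4hr settle; cpd + conditioned medium 24hr; Luc reagent 30min RT; luminescence.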

[17] = qHTS assay to identify small molecule agonists of the androgen receptor (AR) signaling pathway in the presence of an antagonist - cell viability counter screen (AID 1259379); further: nearly all actives have a fitted effect of over 25% in size; further: potency means the concentration at half of the fitted maximal effect
Outline: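 MDA-kb2 viability measured by CellTiter-Fluor fluorescence in the same wells as the luciferase signal; nilutamide 3.0uM final; 15-point compound titration; 16 hr at 37C.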

[18] = A CellTox Green Cytotoxicity Assay to monitor cytotoxicity in HEK293 cells - 16 hour (AID 1224888); further: nearly all actives have a fitted effect of over 35% in size; further: potency means the concentration at half of the fitted maximal effect
Outline: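 Tox21 screen in HEK293: membrane-impermeant cyanine dye fluoresces on binding dead-cell DNA; compound pinned 5 h post-seeding, plates held at 37 C, signal read repeatedly through 40 h.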

[19] = biological target: Androgen receptor (Homo sapiens) (UniProt P10275); assay: qHTS assay to identify small molecule antagonists of the androgen receptor (AR) signaling pathway using the MDA cell line in the presence of 0.5 nM R1881 (AID 1259243); further: nearly all actives have a fitted effect of over 50% in size; further: potency means the concentration at half of the fitted maximal effect
Androgen receptor (Homo sapiens), sequence (P10275 whole entry, looked up): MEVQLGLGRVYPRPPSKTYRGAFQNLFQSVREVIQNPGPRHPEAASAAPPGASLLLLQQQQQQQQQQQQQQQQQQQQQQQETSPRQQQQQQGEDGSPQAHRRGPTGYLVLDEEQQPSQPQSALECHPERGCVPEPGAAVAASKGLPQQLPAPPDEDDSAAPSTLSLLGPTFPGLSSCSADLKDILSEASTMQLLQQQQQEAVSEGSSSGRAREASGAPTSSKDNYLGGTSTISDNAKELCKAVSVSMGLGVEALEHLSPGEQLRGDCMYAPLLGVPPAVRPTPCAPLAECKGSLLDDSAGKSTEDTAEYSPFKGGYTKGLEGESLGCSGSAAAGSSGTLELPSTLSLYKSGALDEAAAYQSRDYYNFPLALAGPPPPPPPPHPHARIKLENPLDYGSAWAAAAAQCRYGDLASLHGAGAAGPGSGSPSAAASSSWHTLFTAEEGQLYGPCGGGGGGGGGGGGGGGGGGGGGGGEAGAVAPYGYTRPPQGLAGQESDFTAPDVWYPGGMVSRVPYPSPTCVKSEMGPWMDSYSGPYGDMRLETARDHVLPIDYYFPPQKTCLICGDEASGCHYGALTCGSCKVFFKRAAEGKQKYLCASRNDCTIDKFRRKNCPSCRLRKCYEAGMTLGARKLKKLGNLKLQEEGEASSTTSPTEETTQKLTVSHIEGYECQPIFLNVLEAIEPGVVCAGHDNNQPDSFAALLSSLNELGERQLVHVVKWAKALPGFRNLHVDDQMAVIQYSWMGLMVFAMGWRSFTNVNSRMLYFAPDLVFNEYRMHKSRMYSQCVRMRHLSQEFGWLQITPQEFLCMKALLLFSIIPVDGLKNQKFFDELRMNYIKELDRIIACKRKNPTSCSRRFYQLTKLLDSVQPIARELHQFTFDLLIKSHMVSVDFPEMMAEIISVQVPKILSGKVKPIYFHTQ
Outline: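 With R1881 held at 0.5 nM (final), compound effects on MMTV-luciferase expression in MDA-kb2 cells were scored by luminescence after a 16 hr, 37C incubation.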

[20] = qHTS assay to identify small molecule phospholipidosis (PLD) inducers (AID 1259344; active means well fitted curve in the direction sought with a large enough effect; an effect the other way counts as inactive or inconclusive)
Outline: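 Cells (HepG2, 900 per well) attach for 4 h, receive LipidTOX Red and compound together, incubate 24 h at 37 C, are fixed 30 min with paraformaldehyde/Hoechst, then imaged at one site per well.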

Measured: Potency

CCOc1ccc([N+](=O)[O-])cc1
inactive: [1] | [2] | [3] | [4] | [5] | [6] | [7] | [8] | [9] | [10]
active: [11] 9.83 µM

NCc1ccco1
not listed: [1] | [5] | [10] | [18] | [19] | [20]
inactive: all other assays above

Clc1cccc(Cl)n1
not listed: [1] | [6] | [10] | [11] | [14] | [20]
inactive: all other assays above

O=C1OCc2ccccc21
not listed: [1] | [20]
inactive: all other assays above

CC(C)(C)C1=CC(=O)C(C(C)(C)C)=CC1=O
inactive: [1] | [18] | [3] | [4] | [7] | [15]

Cn1c(=O)[nH]c2ncn(C)c2c1=O
not listed: [1] | [9] | [10] | [11] | [14] | [17] | [20]
inactive: all other assays above

CCC(=O)OC/C=C(\C)CCC=C(C)C
not listed: [1] | [10] | [11] | [20]
inactive: all other assays above

C1CCSC1
not listed: [6] | [10] | [11] | [12] | [13] | [19] | [20]
inactive: all other assays above

C=C1C(CCl)(CCl)C2(Cl)C(Cl)C(Cl)C1(Cl)C2(Cl)Cl (stereo not given)
inactive: [2] | [3] | [14] | [4] | [20] | [6] | [7] | [8] | [9]
active: [13] 43.1 µM | [19] 48 µM | [11] 27 µM

CO[C@H](C(=O)[C@@H](O)[C@@H](C)O)C1Cc2cc3cc(O[C@H]4C[C@@H](O[C@H]5C[C@@H](O)[C@H](O)[C@@H](C)O5)[C@@H](O)[C@@H](C)O4)c(C)c(O)c3c(O)c2C(=O)[C@H]1O[C@H]1C[C@@H](O[C@H]2C[C@@H](O[C@H]3C[C@](C)(O)[C@H](O)[C@@H](C)O3)[C@H](O)[C@@H](C)O2)[C@H](O)[C@@H](C)O1 (stereo not given in full)
inactive: [20]

O=C1OC2(c3ccccc31)c1ccc(O)c(Br)c1Oc1c2ccc(O)c1Br
inactive: [19] | [6] | [7] | [9] | [16]
active: [18] 21.9 µM | [3] 12.3 µM | [17] 61.1 µM

CN1CCN(CCCN2c3ccccc3Sc3ccc(Cl)cc32)CC1
active: [15] 10.6 µM | [16] 16.8 µM
inactive: [13] | [18] | [14] | [4] | [5] | [6] | [7] | [9] | [17]

COC(=O)C(CN)c1c[nH]c2ccc(OC)cc12 (stereo not given)
inactive: [20]

Clc1nc(C(Cl)(Cl)Cl)c(Cl)c(Cl)c1Cl
active: [4] 30.6 µM | [17] 21.7 µM
inactive: [12] | [2] | [3] | [14] | [5] | [6] | [7] | [15] | [8] | [9]

CC1(C)S[C@@H]2[C@H](NC(=O)[C@H](N)c3ccc(O)cc3)C(=O)N2[C@H]1C(=O)O
inactive: [20]

O=C1c2ccccc2C(=O)C1c1ccc(F)cc1
inactive: [20]

O=C(Cl)c1ccc(Cl)cc1Cl
inactive: [13] | [2] | [3] | [4] | [5] | [6] | [7] | [8] | [9] | [16]

CN(C/C=C/c1ccccc1)Cc1cccc2ccccc12
active: [18] 19 µM | [3] 23.9 µM
not listed: [1] | [7] | [12] | [19]
inactive: all other assays above

CCCCCCCCCCCCN1CCCC1=O
inactive: [2] | [14] | [4] | [5] | [6] | [7] | [8] | [9] | [16]
active: [11] 48.6 µM

CCCCCCCCCCCCCC(=O)OCC(COP(=O)([O-])OCC[N+](C)(C)C)OC(=O)CCCCCCCCCCCCC (stereo not given)
inactive: [20]

C=COCCCC
not listed: [1] | [12] | [13] | [20]
inactive: all other assays above
